Targets with a hit are over-represented here; the source holds about 7,900 in all. About 0.6% of all pairs of compound and target were hits.
Key:
Experiment in all cases: log2 fold change, soluble protein after heating vs DMSO (PISA); higher = thermal stabilisation; K562 cells, 10 uM, 30 min; active = over 0.2 and 3.5 SD of the protein, either way, in both replicates (recomputed)
[1] = compound: CC1=C(C=C(C=C1)NC(=O)C2=CC(=CC=C2)N(C)C)NC(=O)C3=CC=C(C=C3)O
Method in brief: (§1)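 Quantification of soluble protein used TMTpro 16plex LC-MS/MS, with channel sums equalised. Samples were the supernatant after 21,000xg for 90 min of pooled aliquots from K562 cells (2×10^6 cells/mL) treated with 10 μM compound for 30 min, heated for 3 min over 48°C-58°C, and extracted in PBS with 0.5% NP-40 at 4°C. Values, from duplicates, describe thermal stability against control samples on a log2 fold-change scale.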

[2] = compound: CC1=CC=C(C=C1)SC2=C3C=C(SC3=CN=C2)C(=O)N
Method in brief: as §1

[3] = compound: CC1=NC(=CC=C1)C2=C(N=C(N2)C(C)(C)C)C3=CC4=NC=CN=C4C=C3
Method in brief: as §1

[4] = compound: CCCS(=O)(=O)Nc1ccc(F)c(C(=O)c2c[nH]c3ncc(-c4ccc(Cl)cc4)cc23)c1F [vemurafenib]
Method in brief: as §1

[5] = compound: CCCS(=O)(=O)Nc1ccc(F)c(C(=O)c2c[nH]c3ncc(Cl)cc23)c1F
Method in brief: as §1

[6] = compound: CCCc1cc(C)[nH]c(=O)c1CNC(=O)c1cc(-c2ccnc(N3CCN(C)CC3)c2)cc2c1cnn2C(C)C
Method in brief: as §1

[7] = compound: CCN(CC)Cc1ccc2cc(COC(=O)Nc3ccc(C(=O)NO)cc3)ccc2c1 [givinostat]
Method in brief: as §1

[8] = compound: CCN(CCCOc1ccc2c(Nc3cc(CC(=O)Nc4cccc(F)c4)[nH]n3)ncnc2c1)CCOP(=O)(O)O [barasertib]
Method in brief: as §1

[9] = compound: CC[C@@H]1C(=O)N(C)c2cnc(Nc3ccc(C(=O)NC4CCN(C)CC4)cc3OC)nc2N1C1CCCC1
Method in brief: as §1

[10] = compound: CC[C@@H]1C(=O)N(C)c2cnc(Nc3ccc(C(=O)N[C@H]4CC[C@H](N5CCN(CC6CC6)CC5)CC4)cc3OC)nc2N1C(C)C [volasertib]
Method in brief: as §1

[11] = compound: CC[C@H](C)N1C=C(C2=C(C=C(C=C21)C3=CN=C(C=C3)N4CCNCC4)C(=O)NCC5=C(C=C(NC5=O)C)C)C
Method in brief: as §1

[12] = compound: CCn1c(C(=O)N(C2CC2)C2CC2)cc2c3c(ncn3C)c(Nc3cc(C)n(C)n3)nc21
Method in brief: as §1

[13] = compound: CCn1cc(-c2ccnc3[nH]c(-c4cccc(CN(C)C)c4)cc23)c(-c2ccc(NC(=O)N(C)C)cc2)n1
Method in brief: as §1

[14] = compound: CN(C)CC(=O)Nc1ccc2[nH]c(=O)c3ccccc3c2c1
Method in brief: as §1

[15] = compound: CN(CCOC1=CC=C(C=C1)C[C@H]2C(=O)NC(=O)S2)C3=CC=CC=N3 (racemic) [rosiglitazone]
Method in brief: as §1

[16] = compound: CN1C2=C(C3=C1C(=O)N(N=C3)CC4=CC(=CC=C4)N)SC(=C2)S(=O)C
Method in brief: as §1

[17] = compound: CN1CCC(CNc2ccc3ncc(-c4cccc(OC(F)(F)F)c4)n3n2)CC1
Method in brief: as §1

[18] = compound: CCCCN(Cc1ccc(C(=O)NO)cc1)C(=O)Nc1ccccc1 [Nexturastat A]
Method in brief: as §1

[19] = compound: CC[C@H](C)[C@@H](C(=O)N[C@@H]([C@@H](C)O)C(=O)N[C@@H](CC(C)C)C(=O)[C@]1(CO1)C)NC(=O)[C@H]([C@@H](C)CC)N(C)C(=O)C [epoxomicin]
Method in brief: as §1

[20] = compound: CC1=C(C=C(C=C1)NC(=O)C2=CC(=CC=C2)C(C)(C)C#N)NC3=CC4=C(C=C3)N=CN(C4=O)C
Method in brief: as §1

Measured: log2 fold change

FBXO9 (UniProt Q9UK97)
UniProt Q9UK97, sequence (Q9UK97 whole entry, looked up): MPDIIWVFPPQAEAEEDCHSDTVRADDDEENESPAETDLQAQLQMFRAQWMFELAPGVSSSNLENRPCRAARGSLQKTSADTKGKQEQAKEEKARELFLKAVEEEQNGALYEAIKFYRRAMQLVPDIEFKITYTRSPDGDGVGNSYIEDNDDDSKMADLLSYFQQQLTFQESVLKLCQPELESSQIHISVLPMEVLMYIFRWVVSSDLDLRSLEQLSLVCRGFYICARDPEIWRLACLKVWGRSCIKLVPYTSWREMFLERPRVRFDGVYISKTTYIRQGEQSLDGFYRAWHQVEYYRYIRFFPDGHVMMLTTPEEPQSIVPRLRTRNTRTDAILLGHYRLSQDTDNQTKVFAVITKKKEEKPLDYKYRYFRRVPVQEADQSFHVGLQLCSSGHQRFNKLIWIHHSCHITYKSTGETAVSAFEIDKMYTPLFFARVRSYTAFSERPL
active: [10] -0.545
inactive: [1] 0.009 | [2] 0.064 | [3] -0.025 | [4] 0 | [5] 0.061 | [6] 0.052 | [7] 0.111 | [8] 0.117 | [9] -0.17 | [11] 0.06 | [12] 0.086 | [13] 0.009 | [14] 0.097 | [15] 0.07 | [16] 0.045 | [17] 0.203

HDAC10 (UniProt Q969S8)
inactive: [1] 0.027 | [2] -0.001 | [4] 0.231 | [5] 0.046 | [6] 0.056 | [7] 0.153 | [8] -0.117 | [9] -0.113 | [10] -0.041 | [11] 0.028 | [12] -0.005 | [13] -0.179 | [14] 0.224 | [15] 0.12 | [16] -0.107 | [17] 0.055

FAT2 (UniProt Q9NYQ8)
inactive: [1] -0.035 | [2] -0.113 | [3] -0.114 | [18] 0.456 | [4] -0.002 | [5] 0.009 | [6] -0.333 | [7] 0.119 | [8] 0.069 | [9] 0.011 | [10] 0.029 | [19] -0.047 | [12] -0.183 | [13] -0.023 | [14] -0.06 | [15] -0.27 | [16] -0.023 | [17] 0.109

GNL3 (UniProt Q9BVP2)
inactive: [20] 0.002 | [4] -0.12 | [6] -0.307 | [8] 0.079 | [9] 0.018 | [11] -0.197 | [19] -0.06 | [13] 0.118 | [14] 0.002 | [15] 0.046 | [16] -0.103 | [17] 0.081
active: [18] 0.491

IDH3A isoform 2 (UniProt P50213)
UniProt P50213, sequence (P50213 whole entry, looked up): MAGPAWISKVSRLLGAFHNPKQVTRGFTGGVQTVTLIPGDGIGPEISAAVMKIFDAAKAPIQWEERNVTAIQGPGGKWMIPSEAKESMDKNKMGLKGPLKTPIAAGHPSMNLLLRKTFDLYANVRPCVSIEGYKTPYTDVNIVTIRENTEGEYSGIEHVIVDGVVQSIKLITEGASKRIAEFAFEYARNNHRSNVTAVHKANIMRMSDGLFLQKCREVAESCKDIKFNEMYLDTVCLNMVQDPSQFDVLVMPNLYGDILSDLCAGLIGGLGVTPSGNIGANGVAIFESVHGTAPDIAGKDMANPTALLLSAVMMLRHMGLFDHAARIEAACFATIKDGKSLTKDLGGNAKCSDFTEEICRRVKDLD
inactive: [3] -0.083 | [7] 0.175 | [8] -0.012 | [11] -0.056 | [12] -0.14 | [15] 0.003

GOLGA8R (UniProt I6L899)
inactive: [1] -0.037 | [2] 0.041 | [3] -0.205 | [4] 0.06 | [5] -0.086 | [7] 0.223 | [8] 0.048 | [9] -0.036 | [10] -0.4 | [12] -0.233 | [13] -0.182 | [14] 0.191 | [15] 0.074 | [16] -0.003 | [17] -0.033

GOLGA6B (UniProt A6NDN3)
active: [4] 0.882 | [11] -0.579
inactive: [20] -0.035 | [3] 0.033 | [18] -0.099 | [6] -0.113 | [7] 0.002 | [8] 0.011 | [19] -0.061 | [12] 0.07 | [13] -0.185 | [14] 0.327 | [15] 0.084 | [17] 0.067

FUNDC1 (UniProt Q8IVP5)
inactive: [20] 0.007 | [2] 0.118 | [5] -0.013 | [6] -0.285 | [8] 0.052 | [10] 0.078 | [15] -0.13

GBA2 (UniProt Q9HCG7)
active: [10] 0.308
inactive: [20] -0.079 | [2] -0.043 | [3] 0 | [18] 0.051 | [4] 0 | [5] -0.032 | [6] -0.076 | [7] -0.02 | [8] 0.008 | [9] 0 | [11] -0.082 | [19] -0.062 | [12] -0.075 | [14] 0.027 | [15] -0.07 | [16] -0.085

HSPA2 (UniProt P54652)
inactive: [20] -0.109 | [1] 0.046 | [3] -0.039 | [6] 0.057 | [7] 0.13 | [8] -0.004 | [11] -0.014 | [12] -0.012 | [15] 0.02

HS1BP3 (UniProt Q53T59)
inactive: [20] 0.023 | [1] -0.045 | [2] -0.109 | [3] -0.046 | [18] 0.052 | [4] 0.132 | [5] 0.021 | [7] 0.111 | [8] 0.047 | [9] -0.038 | [11] 0.073 | [19] 0.056 | [12] -0.043 | [14] 0.012 | [15] 0.07 | [16] -0.041
active: [10] -0.343

IFNGR1 (UniProt P15260)
inactive: [20] -0.246 | [1] 0.048 | [2] -0.056 | [4] -0.124 | [5] -0.181 | [6] -0.174 | [7] 0.281 | [8] 0.028 | [9] 0.065 | [10] 0.15 | [11] -0.382 | [19] 0.021 | [12] -0.108 | [13] 0.1 | [14] -0.087 | [15] -0.02 | [16] 0.032 | [17] 0.127
active: [18] 0.743

HAUS4 (UniProt Q9H6D7)
UniProt Q9H6D7, sequence (Q9H6D7 whole entry, looked up): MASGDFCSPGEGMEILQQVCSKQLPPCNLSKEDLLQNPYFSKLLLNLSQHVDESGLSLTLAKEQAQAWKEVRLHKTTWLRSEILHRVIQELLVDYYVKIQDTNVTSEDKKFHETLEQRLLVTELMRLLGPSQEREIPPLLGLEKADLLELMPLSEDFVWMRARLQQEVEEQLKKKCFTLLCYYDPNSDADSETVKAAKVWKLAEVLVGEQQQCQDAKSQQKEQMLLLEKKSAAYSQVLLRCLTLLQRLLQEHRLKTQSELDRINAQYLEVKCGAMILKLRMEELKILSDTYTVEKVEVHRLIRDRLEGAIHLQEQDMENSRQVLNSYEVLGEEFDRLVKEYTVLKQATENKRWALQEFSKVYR
inactive: [20] -0.143 | [1] 0.003 | [2] 0.084 | [18] -0.061 | [4] -0.049 | [5] 0.012 | [6] -0.269 | [7] 0.08 | [8] -0.16 | [9] -0.138 | [10] -0.027 | [11] 0.123 | [19] -0.391 | [12] -0.04 | [13] 0.032 | [14] -0.072 | [15] 0.027 | [16] 0.246 | [17] 0.049

GSE1 (UniProt Q14687)
UniProt Q14687, sequence (Q14687 whole entry, looked up): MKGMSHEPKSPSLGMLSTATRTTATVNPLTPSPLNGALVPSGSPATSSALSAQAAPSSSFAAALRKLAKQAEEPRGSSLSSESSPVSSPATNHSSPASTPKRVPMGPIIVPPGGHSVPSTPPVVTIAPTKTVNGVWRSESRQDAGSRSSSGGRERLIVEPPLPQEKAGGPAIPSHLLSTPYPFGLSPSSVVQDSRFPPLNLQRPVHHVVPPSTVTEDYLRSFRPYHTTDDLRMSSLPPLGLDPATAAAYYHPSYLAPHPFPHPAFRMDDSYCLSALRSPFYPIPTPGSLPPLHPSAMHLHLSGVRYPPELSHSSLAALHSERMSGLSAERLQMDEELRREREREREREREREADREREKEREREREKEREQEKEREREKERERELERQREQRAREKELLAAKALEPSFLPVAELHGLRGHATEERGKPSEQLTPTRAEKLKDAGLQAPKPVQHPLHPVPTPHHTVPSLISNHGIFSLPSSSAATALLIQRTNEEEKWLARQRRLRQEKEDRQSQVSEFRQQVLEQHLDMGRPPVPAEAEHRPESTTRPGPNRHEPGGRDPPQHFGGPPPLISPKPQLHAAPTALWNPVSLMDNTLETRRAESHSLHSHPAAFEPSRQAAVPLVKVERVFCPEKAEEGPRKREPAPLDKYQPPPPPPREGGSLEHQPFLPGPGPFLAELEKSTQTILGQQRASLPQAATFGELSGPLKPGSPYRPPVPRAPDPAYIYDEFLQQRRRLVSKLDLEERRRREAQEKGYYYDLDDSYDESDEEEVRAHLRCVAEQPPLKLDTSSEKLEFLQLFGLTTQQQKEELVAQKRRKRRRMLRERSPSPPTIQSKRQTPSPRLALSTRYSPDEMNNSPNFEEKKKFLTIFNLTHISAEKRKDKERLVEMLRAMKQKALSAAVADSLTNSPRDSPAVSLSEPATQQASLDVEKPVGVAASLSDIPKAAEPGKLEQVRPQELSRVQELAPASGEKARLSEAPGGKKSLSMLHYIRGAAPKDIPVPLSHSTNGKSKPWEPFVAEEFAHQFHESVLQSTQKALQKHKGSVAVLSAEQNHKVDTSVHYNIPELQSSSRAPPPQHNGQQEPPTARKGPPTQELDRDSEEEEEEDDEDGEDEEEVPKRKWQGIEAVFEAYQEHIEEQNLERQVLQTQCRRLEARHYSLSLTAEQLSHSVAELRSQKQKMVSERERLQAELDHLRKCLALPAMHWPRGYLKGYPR
inactive: [1] 0.071 | [4] -0.13 | [8] 0.232 | [11] -0.003 | [14] -0.117 | [15] 0.151 | [16] -0.004

GREB1 (UniProt Q4ZG55)
UniProt Q4ZG55, sequence (Q4ZG55 whole entry, looked up): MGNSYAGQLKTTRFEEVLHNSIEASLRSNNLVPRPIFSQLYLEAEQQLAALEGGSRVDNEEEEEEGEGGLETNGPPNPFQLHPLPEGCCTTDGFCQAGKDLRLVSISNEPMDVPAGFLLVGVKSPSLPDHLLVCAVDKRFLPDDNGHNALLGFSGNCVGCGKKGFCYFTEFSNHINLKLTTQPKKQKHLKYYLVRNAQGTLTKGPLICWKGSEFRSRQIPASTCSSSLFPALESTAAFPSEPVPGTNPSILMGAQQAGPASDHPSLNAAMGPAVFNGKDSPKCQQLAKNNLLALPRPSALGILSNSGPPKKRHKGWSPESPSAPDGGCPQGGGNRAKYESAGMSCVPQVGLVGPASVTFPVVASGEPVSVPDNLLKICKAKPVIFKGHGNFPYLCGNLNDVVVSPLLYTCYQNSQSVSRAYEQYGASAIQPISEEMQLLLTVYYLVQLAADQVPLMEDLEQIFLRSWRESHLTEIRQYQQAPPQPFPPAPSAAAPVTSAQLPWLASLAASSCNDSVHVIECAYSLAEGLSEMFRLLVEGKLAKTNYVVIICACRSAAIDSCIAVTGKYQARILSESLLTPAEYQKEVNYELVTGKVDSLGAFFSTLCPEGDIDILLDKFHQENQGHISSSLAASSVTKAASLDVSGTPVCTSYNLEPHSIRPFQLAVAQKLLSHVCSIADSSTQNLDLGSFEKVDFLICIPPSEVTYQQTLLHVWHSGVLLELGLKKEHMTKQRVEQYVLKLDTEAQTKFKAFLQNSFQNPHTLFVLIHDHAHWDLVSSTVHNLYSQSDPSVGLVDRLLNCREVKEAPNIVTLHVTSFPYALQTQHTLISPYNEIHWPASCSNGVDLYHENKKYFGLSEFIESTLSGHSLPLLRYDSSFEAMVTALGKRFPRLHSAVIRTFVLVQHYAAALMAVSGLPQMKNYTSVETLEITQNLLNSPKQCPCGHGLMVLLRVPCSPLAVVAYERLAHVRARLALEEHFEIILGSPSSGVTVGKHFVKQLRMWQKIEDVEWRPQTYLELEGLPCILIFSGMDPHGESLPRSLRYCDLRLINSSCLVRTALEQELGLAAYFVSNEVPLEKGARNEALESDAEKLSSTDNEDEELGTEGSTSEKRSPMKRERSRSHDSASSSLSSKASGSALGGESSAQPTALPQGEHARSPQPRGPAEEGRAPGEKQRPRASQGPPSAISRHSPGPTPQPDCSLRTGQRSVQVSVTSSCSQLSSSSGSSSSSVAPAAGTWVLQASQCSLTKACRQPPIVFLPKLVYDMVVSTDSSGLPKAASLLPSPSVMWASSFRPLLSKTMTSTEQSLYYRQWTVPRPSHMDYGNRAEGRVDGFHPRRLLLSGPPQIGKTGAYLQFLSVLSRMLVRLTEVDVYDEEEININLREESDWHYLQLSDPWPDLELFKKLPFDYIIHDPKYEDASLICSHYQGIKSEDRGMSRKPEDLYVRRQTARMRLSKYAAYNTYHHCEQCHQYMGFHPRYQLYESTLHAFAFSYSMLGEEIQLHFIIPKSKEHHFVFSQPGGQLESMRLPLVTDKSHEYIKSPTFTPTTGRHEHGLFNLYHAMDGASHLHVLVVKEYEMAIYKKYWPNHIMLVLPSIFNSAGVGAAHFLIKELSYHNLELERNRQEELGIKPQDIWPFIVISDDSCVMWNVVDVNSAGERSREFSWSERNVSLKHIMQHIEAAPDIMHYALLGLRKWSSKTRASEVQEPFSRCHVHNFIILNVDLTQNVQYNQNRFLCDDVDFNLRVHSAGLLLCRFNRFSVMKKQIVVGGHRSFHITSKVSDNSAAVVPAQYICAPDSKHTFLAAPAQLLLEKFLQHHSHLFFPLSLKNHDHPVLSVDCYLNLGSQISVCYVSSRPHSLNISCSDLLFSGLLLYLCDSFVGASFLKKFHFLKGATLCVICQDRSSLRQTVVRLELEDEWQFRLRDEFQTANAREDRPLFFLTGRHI
inactive: [20] -0.003 | [3] -0.338 | [4] 0.047 | [7] 0.294 | [19] -0.081 | [12] -0.108 | [14] -0.095
active: [18] 0.755

GSTT1 (UniProt P30711)
UniProt P30711, sequence (P30711 whole entry, looked up): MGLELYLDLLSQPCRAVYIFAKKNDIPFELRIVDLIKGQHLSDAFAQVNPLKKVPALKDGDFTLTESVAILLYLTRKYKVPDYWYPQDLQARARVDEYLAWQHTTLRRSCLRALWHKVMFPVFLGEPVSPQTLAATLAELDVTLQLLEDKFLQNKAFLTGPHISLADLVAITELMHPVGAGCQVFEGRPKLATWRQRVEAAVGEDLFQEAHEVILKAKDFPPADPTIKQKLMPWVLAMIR
inactive: [1] -0.004 | [2] 0.011 | [3] 0.101 | [18] -0.062 | [4] 0.064 | [5] -0.063 | [6] 0.081 | [7] 0.009 | [8] -0.018 | [9] 0.02 | [10] -0.057 | [11] -0.038 | [19] 0.203 | [12] -0.019 | [13] 0.019 | [14] -0.034 | [15] -0.024 | [16] -0.058 | [17] -0.002

FRA10AC1 isoform 3 (UniProt Q70Z53)
active: [10] -0.613
inactive: [20] -0.068 | [2] 0.04 | [3] 0.041 | [18] -0.096 | [4] 0.104 | [5] 0.001 | [6] -0.001 | [7] 0.052 | [8] -0.002 | [9] -0.086 | [11] -0.034 | [19] 0.041 | [12] -0.058 | [13] 0.025 | [14] -0.013 | [15] 0.115 | [16] 0.093 | [17] 0.057

GTF3A (UniProt Q92664)
inactive: [20] 0.074 | [2] 0.09 | [3] 0.125 | [18] -0.054 | [4] -0.075 | [5] 0.078 | [6] -0.035 | [7] -0.048 | [8] -0.053 | [9] -0.128 | [10] -0.028 | [11] 0.074 | [19] -0.101 | [12] -0.024 | [13] -0.263 | [14] 0.049 | [15] 0.071 | [16] 0.016
active: [17] -0.447

FIZ1 (UniProt Q96SL8)
UniProt Q96SL8, sequence (Q96SL8 whole entry, looked up): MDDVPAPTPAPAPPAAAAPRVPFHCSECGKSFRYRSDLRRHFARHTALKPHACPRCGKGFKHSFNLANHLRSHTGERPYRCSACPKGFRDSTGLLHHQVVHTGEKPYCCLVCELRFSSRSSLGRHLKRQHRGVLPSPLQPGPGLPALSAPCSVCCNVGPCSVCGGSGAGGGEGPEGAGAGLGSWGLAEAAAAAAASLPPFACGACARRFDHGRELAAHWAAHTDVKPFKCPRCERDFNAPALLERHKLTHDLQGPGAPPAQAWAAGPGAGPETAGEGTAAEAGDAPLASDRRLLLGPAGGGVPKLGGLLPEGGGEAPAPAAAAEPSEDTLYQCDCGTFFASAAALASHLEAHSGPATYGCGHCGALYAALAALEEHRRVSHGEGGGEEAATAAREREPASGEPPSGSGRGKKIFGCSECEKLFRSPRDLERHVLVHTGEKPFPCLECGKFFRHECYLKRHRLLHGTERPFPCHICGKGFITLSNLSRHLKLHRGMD
inactive: [20] -0.164 | [3] -0.047 | [18] 0.102 | [4] 0.13 | [6] -0.022 | [9] 0.169 | [11] 0.088 | [19] -0.071 | [13] -0.125 | [14] -0.06 | [16] 0.138 | [17] 0.024

HSPA8 (UniProt E9PN89)
inactive: [20] -0.158 | [2] -0.261 | [3] -0.144 | [18] -0.019 | [4] -0.276 | [5] -0.507 | [6] -0.689 | [7] 0.182 | [8] 0.03 | [9] 0.167 | [10] 0.114 | [11] -0.205 | [19] -0.278 | [12] -0.127 | [13] 0.178 | [14] -0.139 | [15] 0.049 | [17] -0.154

HBZ, A0A494C057
inactive: [6] 0.051 | [7] 0.109 | [8] 0.013 | [9] 0.203 | [11] -0.079 | [12] -0.008 | [15] -0.188
